{"source": "PubChem BioAssay (Tox21)", "note": "Results filed as inconclusive are left out. Entries that show only a call come without a potency. Activity calls are given as the source filed them. Calls follow the shape of the dose curve; as a rule, active = well fitted inhibition curve with a large enough effect in the signal ratio in the repeat runs, with a control signal flat; inconclusive = weak or mixed curves, or effect the other way; inactive = flat fitted curve, though single readings scatter; the % refers to the signal ratio. Potency is read from the fitted curve at half-maximal effect.", "data": [{"molecular_target": "D(2) dopamine receptor (Homo sapiens) (UniProt P14416)", "sequence (P14416 whole entry, looked up)": "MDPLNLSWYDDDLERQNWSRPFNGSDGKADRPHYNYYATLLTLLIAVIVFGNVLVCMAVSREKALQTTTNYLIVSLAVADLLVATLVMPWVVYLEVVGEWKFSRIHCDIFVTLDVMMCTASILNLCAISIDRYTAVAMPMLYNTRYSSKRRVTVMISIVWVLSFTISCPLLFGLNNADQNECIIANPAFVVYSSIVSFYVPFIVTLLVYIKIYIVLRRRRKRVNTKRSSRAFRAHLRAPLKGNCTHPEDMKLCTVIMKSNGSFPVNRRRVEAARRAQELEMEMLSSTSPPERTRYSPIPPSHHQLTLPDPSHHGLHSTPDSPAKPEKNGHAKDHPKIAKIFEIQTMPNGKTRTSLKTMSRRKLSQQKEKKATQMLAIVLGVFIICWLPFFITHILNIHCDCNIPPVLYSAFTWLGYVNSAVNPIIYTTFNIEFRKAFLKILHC", "assay": "Dopamine D2 receptor (DRD2) small molecule antagonists, cell-based qHTS assay (AID 1963595)", "details": "HEK293-DRD2 cAMP HTRF antagonist mode; series mostly up to 92.4 µM", "source_text": "National Center for Advancing Translational Sciences [NCATS]\nDivision of Preclinical Innovation [DPI]\nU.S. Environmental Protection Agency [EPA]\nNational Institutes of Environmental Health Sciences [NIEHS]\nNational Toxicology Program [NTP]\nU.S. Food and Drug Administration [FDA]\nDRD2 is the D2 subtype of the dopamine receptor, which is coupled to Gi subtype of G protein-coupled receptor. This G protein-coupled receptor inhibits adenylyl cyclase activity. The DRD2-HEK293 cell line stably expressing D2 dopamine receptor can be used for screening agonists and antagonists of interactions between D2 and its ligands. The Hek293-DRD2 cAMP assay is based on HTRF technology. It measures changes of cAMP accumulation in response to Gi coupled GPCR activation or inhibition.\nTox21 Assay Protocol Summary:\nDRD2-Hek293 cells were dispensed at 600 cells/3uL/well in 1536-well white plates using a Multidrop Dispenser. After the assay plates were incubated at a 37 C/5% CO2 incubator for 24 h, 1 uL of Ro20-1724 at final concentration of 0.1 mM was transferred to the assay plate by a Flying Reagent Dispenser. Following Ro20-1724 addition, 23 nL of compound dissolved in DMSO, positive controls or DMSO only was added to the assay plates via Wako pintool station. The assay plates were incubated at room temperature for 10 min. Next, 1 uL of mixture of NKH477 (final concentration at 200 nM) and quinpirole (final concentration at 12 nM) was added into the plates. After the assay plates were incubated at room temperature for an additional 30 min, 2.5 ul/well of cAMP-d2 and 2.5 ul/well of anti-cAMP-cryptate were added respectively into the assay plates using a Flying Reagent Dispenser. The plates were incubated at room temperature for 1 h. The fluorescence intensity in the plates was measured at 340 nm excitation and 665 & 620 nm emission by an Envision plate reader.", "values": [{"smiles": "CC(C)C/C=C(\\C=O)c1ccccc1", "Potency": "inactive"}, {"smiles": "CN1CCN(C(c2ccccc2)c2ccccc2)CC1", "Potency": "inactive"}, {"smiles": "CCCCCCCCCOC(=O)c1ccccc1C(=O)OCCCCCCCCC", "Potency": "inactive"}, {"smiles": "NS(=O)(=O)c1cc(C(=O)NN2C[C@H]3[C@H]4CCC(C4)[C@H]3C2)ccc1Cl", "Potency": "inactive"}, {"smiles": "CC(C)c1ccc(C#N)cc1", "Potency": "inactive"}, {"smiles": "Cc1cc(O)c(C(C)(C)C)cc1Sc1cc(C(C)(C)C)c(O)cc1C", "Potency": "21.6 µM (active)"}, {"smiles": "Nc1ccc(S(=O)(=O)O)c(N)c1", "Potency": "inactive"}, {"smiles": "O=C(O)c1cccc(-c2noc(-c3ccccc3F)n2)c1", "Potency": "inactive"}, {"smiles": "CCCCOC(=O)C(C)Oc1ccc(Oc2ccc(C(F)(F)F)cn2)cc1", "note": "(stereo not given)", "Potency": "inactive"}, {"smiles": "CCCCCCOC(=O)CCCCC", "Potency": "inactive"}, {"smiles": "CCOC(=O)c1ccccc1", "Potency": "inactive"}, {"smiles": "Cc1cc(C)c(O)c(C(C)(C)C)c1", "Potency": "inactive"}, {"smiles": "CO[Si](CCCn1c(=O)n(CCC[Si](OC)(OC)OC)c(=O)n(CCC[Si](OC)(OC)OC)c1=O)(OC)OC", "Potency": "inactive"}, {"smiles": "CC(=O)C1C(=O)C=C(C)OC1=O", "note": "(stereo not given)", "Potency": "inactive"}, {"smiles": "O=Cc1ccc(F)c(Br)c1", "Potency": "inactive"}, {"smiles": "CC(C)(C)C(=O)/C=C/c1ccc(Cl)cc1", "Potency": "inactive"}, {"smiles": "Cc1cccc(C(=O)O)c1[N+](=O)[O-]", "Potency": "inactive"}, {"smiles": "CN1C(=O)c2ccc([N+](=O)[O-])cc2C1=O", "Potency": "inactive"}, {"smiles": "CCCCN(CCCC)C(=O)N(CCCC)CCCC", "Potency": "inactive"}, {"smiles": "C[Si](C)(CCCN)O[Si](C)(C)CCCN", "Potency": "inactive"}, {"smiles": "O=C1OC(=O)c2cccc3cccc1c23", "Potency": "inactive"}, {"smiles": "Cc1nc2ccccc2n1Cc1ccc(Cl)cc1", "Potency": "inactive"}, {"smiles": "O=C(O)COCC(=O)O", "Potency": "inactive"}, {"smiles": "O=C(NC1CCN(CCc2c[nH]c3ccccc23)CC1)c1ccccc1", "Potency": "0.596 µM (active)"}, {"smiles": "CO[C@@H]1[C@@H](OC(N)=O)[C@@H](O)[C@H](Oc2ccc3c(O)c(NC(=O)c4ccc(O)c(CC=C(C)C)c4)c(=O)oc3c2C)OC1(C)C", "Potency": "inactive"}, {"smiles": "Cc1c(N=C=O)cccc1N=C=O", "Potency": "inactive"}, {"smiles": "CCC1C(=O)OCC1Cc1cncn1C", "note": "(stereo not given)", "Potency": "inactive"}, {"smiles": "O[C@@H]1CO[C@H]2[C@@H]1OC[C@@H]2O", "Potency": "inactive"}, {"smiles": "O=C(O)C1CCC1", "Potency": "inactive"}, {"smiles": "Cc1ccc(C(=O)c2ccccc2)cc1", "Potency": "inactive"}, {"smiles": "C=CC(=O)OCC1CCCO1", "note": "(stereo not given)", "Potency": "inactive"}, {"smiles": "COc1ccc(C(=O)N2CCN(CC(=O)N3CCOCC3)CC2)cc1", "Potency": "inactive"}, {"smiles": "CCCCCCC(O)CCCCCCCCCCC(=O)OC", "note": "(stereo not given)", "Potency": "inactive"}, {"smiles": "Cc1cc(CC(=O)O)c(C)n1-c1ccc(Cl)cc1", "Potency": "inactive"}, {"smiles": "CC[N+](CC)(CC)Cc1ccccc1", "Potency": "inactive"}, {"smiles": "CC1c2ccccc2CN1NC(=O)c1ccc(Cl)c(S(N)(=O)=O)c1", "note": "(stereo not given)", "Potency": "inactive"}, {"smiles": "CCC(=O)O[C@]1(C(=O)CCl)[C@@H](C)C[C@H]2[C@@H]3CCC4=CC(=O)C=C[C@]4(C)[C@@]3(F)[C@@H](O)C[C@@]21C", "Potency": "inactive"}, {"smiles": "C=COCC1CCC(COC=C)CC1", "note": "(stereo not given)", "Potency": "inactive"}, {"smiles": "CCC1=C(C)CN(C(=O)NCCc2ccc(S(=O)(=O)NC(=O)NC3CCC(C)CC3)cc2)C1=O", "note": "(stereo not given)", "Potency": "inactive"}, {"smiles": "C1OCOCO1", "Potency": "inactive"}]}]}
